# In the library only some 7.2% were active in any assay of this set; here they are far more common.
# AHR act – activators of human aryl hydrocarbon receptor; AHR-responsive luciferase reporter cells, luminescence; activation, % at 5 µM; actives 2.5% (n = 320,000); in the data active = activation above about 47%
# Target sequence (P35869 whole entry, looked up): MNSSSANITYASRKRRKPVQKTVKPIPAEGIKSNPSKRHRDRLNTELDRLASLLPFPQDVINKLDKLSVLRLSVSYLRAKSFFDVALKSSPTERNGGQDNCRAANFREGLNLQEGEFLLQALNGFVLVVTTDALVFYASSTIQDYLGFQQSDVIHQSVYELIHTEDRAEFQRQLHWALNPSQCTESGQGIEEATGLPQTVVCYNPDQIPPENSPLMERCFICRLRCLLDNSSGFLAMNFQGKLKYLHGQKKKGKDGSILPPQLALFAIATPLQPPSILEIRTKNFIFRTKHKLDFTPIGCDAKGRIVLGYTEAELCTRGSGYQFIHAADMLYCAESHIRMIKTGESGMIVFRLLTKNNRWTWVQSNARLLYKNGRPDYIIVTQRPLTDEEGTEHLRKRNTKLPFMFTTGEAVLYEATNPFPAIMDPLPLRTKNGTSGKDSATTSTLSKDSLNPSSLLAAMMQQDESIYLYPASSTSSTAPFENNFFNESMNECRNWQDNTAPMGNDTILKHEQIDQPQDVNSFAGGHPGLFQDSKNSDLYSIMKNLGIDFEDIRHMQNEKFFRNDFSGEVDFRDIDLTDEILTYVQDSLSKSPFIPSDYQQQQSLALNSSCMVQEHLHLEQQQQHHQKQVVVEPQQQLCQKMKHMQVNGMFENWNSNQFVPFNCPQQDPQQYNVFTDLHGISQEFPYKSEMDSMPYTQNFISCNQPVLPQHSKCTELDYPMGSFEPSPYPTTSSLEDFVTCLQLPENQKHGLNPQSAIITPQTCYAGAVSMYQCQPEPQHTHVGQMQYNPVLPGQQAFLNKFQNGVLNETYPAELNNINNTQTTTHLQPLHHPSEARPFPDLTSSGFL
# Bfl-1 A1 inh – inhibitors of the anti-apoptotic protein A1, read as caspase activation | MEF A1-2A-BIM cells, Caspase-Glo 3/7 luminescence, 3 h; percent of clofoctol response, vehicle zero | caspase activation, % (concentration not given with the values) | actives 0.066% (n = 330,000) | AID 2462;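 active = over half of replicate activation scores above 10%, or exactly half above 10 with the replicate mean above 10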
# VLA-4 inh – inhibition in a human VLA-4 binding assay | P13612 | VLA-4 expressing cells, ligand binding flow cytometry | inhibition, % (about 7 µM as worked out from the volumes in the protocol) | actives 0.2% (n = 330,000); in the data active = inhibition above about 50%
# ALR H2O2 inh – human ALR oxidase inhibition via reduced H2O2; purified ALR, DTT oxidation, H2O2 HRP-luminol luminescence; P55789; inhibition, % (concentration not given with the values); actives 3.8% (n = 290,000);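 active = mean replicate inhibition above about 79%, with every replicate also reaching it, limit read from the data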
# SUMO Mot1 rescue – inhibitors of SUMOylation pathway: yeast Mot1-301 growth rescue | AID 2716 | actives 1% (n = 320,000) | S. cerevisiae Mot1-301 growth rescue, ATP luminescence, 38.5C; percent above DMSO median, 100 means doubled | growth rescue, % at 18.8 µM;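 active = every valid replicate shows activation above 250% relative to neutral control wells; inactive = the rest, any valid replicate at or below 250%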
# Efflux pump inh – inhibitors of Candida antifungal efflux pumps expressed in yeast | inhibition, % at 10 µM | S. cerevisiae Candida pump triplex, Nile Red efflux | AID 485275 | actives 0.44% (n = 330,000);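 active = plate passing quality check with inhibition over a set limit, or well fluorescence over plate mean plus 4 SD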;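 also: Nile Red retained in pooled yeast measured as flow cytometry median fluorescence; higher means more Nile Red kept so more efflux inhibition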
# Numbers stand for hits; - = inactive; ? = inconclusive; . = no result given.
SMILES,AHR act,Bfl-1 A1 inh,VLA-4 inh,ALR H2O2 inh,SUMO Mot1 rescue,Efflux pump inh
Cn1c(SCC(=O)NCC2CCCO2)ncc(C(=O)Nc2ccccc2)c1=O (stereo not drawn),-,-,-,-,418,-
O=[N+]([O-])c1cc(CS(=O)(=O)Oc2ccc(Cl)cc2)c(O)c([N+](=O)[O-])c1,-,-,-,-,-,-
Cc1occc1C(=O)NC(C)C(C)(C)C (stereo not drawn),-,-,-,98,-,-
Cc1sc2nc(CN3CCCC3)nc(Cl)c2c1C,-,-,-,-,-,-
O=C(Cc1cccs1)Nc1cc(SCCO)cc([N+](=O)[O-])c1,-,-,-,.,-,-
CCOC(=O)N1CCC2(CC1)C(C#N)=C(N)Oc1c2sc2nc(C)cc(C)c12,-,-,-,-,-,-
CCC1C(=O)n2nc(-c3ccccc3)cc2N=C1C (stereo not drawn),51,-,-,-,-,-
O=C(Nc1ccc2c(c1)OCO2)Nc1cnccn1,-,-,-,-,-,-
Cc1ccc(S(=O)(=O)N2CCCC(C(=O)O)C2)s1 (stereo not drawn),-,-,-,87,-,-
O=C(CSCc1ccc(C(=O)O)cc1)Nc1ccc2ccccc2c1,-,-,-,99,-,-
CN(c1ccccc1)S(=O)(=O)c1cccc(NC(=O)c2nn(C)c(=O)c3ccccc23)c1,-,.,-,.,.,-
COc1c(C)cc(C(=O)C2CCCN(C(=O)/C=C/c3ccccn3)C2)cc1C (stereo not drawn),-,-,-,-,-,-
Cn1cc(CCC(=O)N2CCCC(Nc3ccc(F)cc3)C2)cn1 (stereo not drawn),-,-,-,?,-,-
O=C(O)c1ccc(S(=O)(=O)Nc2ccc(O)c(Sc3nc4ccccc4s3)c2)cc1,-,-,-,100,-,-
Cc1nc(SCC(=O)NCc2ccco2)c2c3c(sc2n1)CCCC3,-,-,-,96.8,.,-
Cc1nnc(SCC(=O)Nc2nc(-c3ccccc3)cs2)n1N,-,-,-,-,-,-
COc1cc(/C=N/NC(=O)C(=O)N2CCCCCC2)ccc1O,-,-,-,99,-,-
N=c1n(CCN2CCOCC2)c2ccccc2n1CC(=O)c1ccc(Cl)c(Cl)c1,91.4,-,-,-,-,-
COc1cccc(OCc2cc(C(=O)NCc3cnc4ccccn34)no2)c1,-,-,-,-,-,-
Cc1oc(-c2ccc(Cl)cc2)cc1-c1nn2c(-c3ccoc3C)nnc2s1,52,-,-,-,-,-
O=C(Nc1ccc(C(F)(F)F)cc1)N1CCN(C(=O)c2ccco2)CC1,-,-,-,-,-,-
O=S(=O)(c1cccs1)N1CCN(c2ccccc2F)CC1,-,-,-,-,335,-
C/C(=N\Nc1nc2ccccc2s1)c1ccc(Br)s1,54,-,-,-,-,-
O=C1OC(c2ccccc2)/C(=C(/O)c2ccc(Cl)cc2)C1=O (stereo not drawn),-,-,-,98,-,-
O=C(N/N=C/c1ccncc1)c1ccccc1,-,-,-,-,.,-
SMILES,AHR act,Bfl-1 A1 inh,VLA-4 inh,ALR H2O2 inh,SUMO Mot1 rescue,Efflux pump inh
c1ccc2c(c1)OCC(c1nnc3sc(-c4ccc5c(c4)OCO5)nn13)O2 (stereo not drawn),48,-,-,-,-,-
Cn1nnnc1SCc1csc(Nc2ccccc2)n1,-,-,-,90,-,-
CC1(C)CC(=O)C(C(N)=NC(=O)c2ccccc2)=C(O)C1,-,-,-,-,-,-
CCOc1ccccc1C(=O)Nc1nnc(C(C)C)s1,57,-,-,-,-,-
CNC(=S)N/N=C/c1ccc(-c2ccc(C(=O)O)cc2)o1,-,-,-,-,-,-
CCOC(=O)c1sc(NC(=S)NC(=O)c2ccco2)nc1C,-,-,-,-,-,-
Cc1ccc(-c2nc(CS(=O)CC(=O)NC3CCC(C)CC3)c(C)o2)cc1 (stereo not drawn),-,-,-,99,-,-
COc1ccc(CCC(=O)N2CCCC(Nc3ccc(OC)cc3)C2)cc1 (stereo not drawn),-,-,-,99,-,-
c1ccc(C[C@H]2CN=C(Nc3ccccc3)N2CCCC2CCCC2)cc1,-,-,-,-,-,-
O=C(Cc1c(C(=O)O)[nH]c2ccccc12)NCCN1CCN(c2cccc(Cl)c2)CC1,-,-,-,88,-,-

# Assay outcomes: PubChem BioAssay, several laboratories
